Experimental data as given in the supplement of paper PMC10849652.
Of roughly 7,900 targets only a part is listed; those with a hit were picked by preference. About 0.6% of all pairs of compound and target were hits.

Experiments:
Assay in all cases: log2 fold change, soluble protein after heating vs DMSO (PISA); higher = thermal stabilisation; K562 cells, 10 uM, 30 min; active = over 0.2 and 3.5 SD of the protein, either way, in both replicates (recomputed)
filanesib = compound: CON(C)C(=O)N1N=C(c2cc(F)ccc2F)S[C@@]1(CCCN)c1ccccc1 [filanesib]
In short: (§1)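 K562 cells at 2×10^6 cells/mL were treated with 10 μM compound for 30 min. Aliquots were heated for 3 min across 48°C-58°C, pooled, and extracted in PBS with 0.5% NP-40 at 4°C; soluble protein was the supernatant after 21,000xg for 90 min. Soluble protein was quantified by TMTpro 16plex LC-MS/MS with channel sums equalised, and reported as log2 fold change in thermal stability against DMSO controls, with values from duplicates.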

alisertib = compound: COc1cc(Nc2ncc3c(n2)-c2ccc(Cl)cc2C(c2c(F)cccc2OC)=NC3)ccc1C(=O)O [alisertib]
In short: as §1

[1] = compound: COc1cc2nc(-c3cc(F)ccc3O)nc(N[C@@H]3CNC[C@H]3C(C)(C)O)c2cc1OC
In short: as §1

[2] = compound: COc1cccc2cc(-c3nc([C@H]4CC[C@H](C(=O)O)CC4)n4ncnc(N)c34)[nH]c12
In short: as §1

lapatinib = compound: CS(=O)(=O)CCNCc1ccc(-c2ccc3ncnc(Nc4ccc(OCc5cccc(F)c5)c(Cl)c4)c3c2)o1 [lapatinib]
In short: as §1

[3] = compound: CS(=O)(=O)c1ccc(-c2cnc(N)c(C(=O)Nc3ccccc3)n2)cc1
In short: as §1

ispinesib = compound: Cc1ccc(C(=O)N(CCCN)[C@@H](c2nc3cc(Cl)ccc3c(=O)n2Cc2ccccc2)C(C)C)cc1 [ispinesib]
In short: as §1

pictilisib = compound: CS(=O)(=O)N1CCN(Cc2cc3nc(-c4cccc5[nH]ncc45)nc(N4CCOCC4)c3s2)CC1 [pictilisib]
In short: as §1

[4] = compound: C[C@@H]1COCCN1C2=NC(=NC(=C2)C3(CC3)S(=O)(=O)C)C4=C5C=CNC5=CC=C4
In short: as §1

gandotinib = compound: Cc1cc(Nc2cc(CN3CCOCC3)c3nc(C)c(Cc4ccc(Cl)cc4F)n3n2)n[nH]1 [gandotinib]
In short: as §1

tozasertib = compound: Cc1cc(Nc2cc(N3CCN(C)CC3)nc(Sc3ccc(NC(=O)C4CC4)cc3)n2)n[nH]1 [tozasertib]
In short: as §1

[5] = compound: COC1=CC=C(C=C1)CN2C=CC3=C2C=C(C=C3)C(=O)NO
In short: as §1

gefitinib = compound: COc1cc2ncnc(Nc3ccc(F)c(Cl)c3)c2cc1OCCCN1CCOCC1 [gefitinib]
In short: as §1

crizotinib = compound: C[C@@H](Oc1cc(-c2cnn(C3CCNCC3)c2)cnc1N)c1c(Cl)ccc(F)c1Cl [crizotinib]
In short: as §1

duvelisib = compound: C[C@H](Nc1ncnc2nc[nH]c12)c1cc2cccc(Cl)c2c(=O)n1-c1ccccc1 [duvelisib]
In short: as §1

[6] = compound: Cc1cc(SCc2sc(-c3ccc(C(F)(F)F)cc3)nc2C)ccc1OCC(=O)O
In short: as §1

doramapimod = compound: Cc1ccc(-n2nc(C(C)(C)C)cc2NC(=O)Nc2ccc(OCCN3CCOCC3)c3ccccc23)cc1 [doramapimod]
In short: as §1

zotarolimus = compound: CO[C@H]1C[C@@H]2CC[C@@H](C)[C@@](O)(O2)C(=O)C(=O)N2CCCC[C@H]2C(=O)O[C@H]([C@H](C)C[C@@H]2CC[C@H](n3cnnn3)[C@H](OC)C2)CC(=O)[C@H](C)/C=C(\C)[C@@H](O)[C@@H](OC)C(=O)[C@H](C)C[C@H](C)/C=C/C=C/C=C/1C [zotarolimus]
In short: as §1

idasanutlin = compound: COc1cc(C(=O)O)ccc1NC(=O)[C@@H]1N[C@@H](CC(C)(C)C)[C@](C#N)(c2ccc(Cl)cc2F)[C@H]1c1cccc(Cl)c1F [idasanutlin]
In short: as §1

[7] = compound: C[C@H](C1=CC=C(C=C1)C(=O)NC2=C3C=CNC3=NC=C2)N
In short: as §1

Measured: log2 fold change

EPHB4 (UniProt P54760)
Sequence of UniProt P54760 (P54760 whole entry, looked up): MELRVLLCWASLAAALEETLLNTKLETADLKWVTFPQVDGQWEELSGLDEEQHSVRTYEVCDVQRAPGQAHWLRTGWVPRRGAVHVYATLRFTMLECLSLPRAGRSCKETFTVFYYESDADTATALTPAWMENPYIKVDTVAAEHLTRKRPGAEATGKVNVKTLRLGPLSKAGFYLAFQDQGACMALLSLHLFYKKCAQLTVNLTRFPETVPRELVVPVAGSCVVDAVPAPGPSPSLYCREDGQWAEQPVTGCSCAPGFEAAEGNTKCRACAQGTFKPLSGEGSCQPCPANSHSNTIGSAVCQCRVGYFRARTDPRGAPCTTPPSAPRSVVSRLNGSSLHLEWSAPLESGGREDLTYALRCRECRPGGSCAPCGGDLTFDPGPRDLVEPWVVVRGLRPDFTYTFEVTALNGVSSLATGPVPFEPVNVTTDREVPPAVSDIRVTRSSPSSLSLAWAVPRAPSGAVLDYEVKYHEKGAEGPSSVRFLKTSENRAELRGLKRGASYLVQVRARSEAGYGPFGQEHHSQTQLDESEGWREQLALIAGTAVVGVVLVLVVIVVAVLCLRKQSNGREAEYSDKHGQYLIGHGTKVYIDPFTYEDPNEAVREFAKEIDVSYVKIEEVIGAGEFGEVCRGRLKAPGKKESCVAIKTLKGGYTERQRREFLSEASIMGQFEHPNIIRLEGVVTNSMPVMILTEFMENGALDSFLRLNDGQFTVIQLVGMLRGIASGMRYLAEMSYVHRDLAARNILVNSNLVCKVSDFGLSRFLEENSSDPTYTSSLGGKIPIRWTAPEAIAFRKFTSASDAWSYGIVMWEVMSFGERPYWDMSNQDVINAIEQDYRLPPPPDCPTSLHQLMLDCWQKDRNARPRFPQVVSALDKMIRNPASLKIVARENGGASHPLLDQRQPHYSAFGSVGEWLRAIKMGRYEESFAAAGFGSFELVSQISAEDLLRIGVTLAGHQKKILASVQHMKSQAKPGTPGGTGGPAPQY
active: [2] -0.937
inactive: filanesib 0.134 | alisertib -0.017 | [1] 0.395 | lapatinib 0.08 | [3] 0.15 | ispinesib -0.016

ERF (UniProt P50548)
inactive: filanesib 0.328 | pictilisib 0.148 | [3] 0.173 | [4] -0.05 | gandotinib -0.29
active: tozasertib -1.2

CTNNBL1 (UniProt Q8WYA6)
inactive: [1] -0.008 | lapatinib -0.581

ELMO1 (UniProt Q92556)
Sequence of UniProt Q92556 (Q92556 whole entry, looked up): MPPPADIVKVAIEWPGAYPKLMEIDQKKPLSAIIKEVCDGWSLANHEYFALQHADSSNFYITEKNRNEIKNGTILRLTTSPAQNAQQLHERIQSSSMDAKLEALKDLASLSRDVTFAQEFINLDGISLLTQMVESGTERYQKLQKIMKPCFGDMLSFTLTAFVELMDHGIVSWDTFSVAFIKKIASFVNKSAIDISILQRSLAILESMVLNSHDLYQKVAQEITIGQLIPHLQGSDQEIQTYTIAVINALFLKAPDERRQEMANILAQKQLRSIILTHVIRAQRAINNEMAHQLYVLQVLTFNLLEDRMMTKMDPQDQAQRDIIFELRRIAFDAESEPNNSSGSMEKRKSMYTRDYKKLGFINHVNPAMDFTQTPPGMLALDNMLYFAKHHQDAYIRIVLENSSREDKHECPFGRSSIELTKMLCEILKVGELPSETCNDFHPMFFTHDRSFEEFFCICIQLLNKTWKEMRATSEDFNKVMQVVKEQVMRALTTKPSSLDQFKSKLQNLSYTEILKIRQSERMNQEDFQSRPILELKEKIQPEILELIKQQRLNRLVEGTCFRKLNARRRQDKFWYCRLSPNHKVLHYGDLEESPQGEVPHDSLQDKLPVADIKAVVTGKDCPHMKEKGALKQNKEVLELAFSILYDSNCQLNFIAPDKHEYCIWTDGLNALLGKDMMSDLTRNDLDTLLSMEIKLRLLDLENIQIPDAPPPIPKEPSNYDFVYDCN
inactive: [5] -0.108 | filanesib 0.072 | alisertib 0.212 | gefitinib 0.017 | [2] 0.08 | [3] 0.06 | crizotinib -0.019 | [4] 0 | duvelisib 0.163 | [6] -0.043 | doramapimod 0.033 | ispinesib -0.299

F2RL3 (UniProt Q96RI0)
Sequence of UniProt Q96RI0 (Q96RI0 whole entry, looked up): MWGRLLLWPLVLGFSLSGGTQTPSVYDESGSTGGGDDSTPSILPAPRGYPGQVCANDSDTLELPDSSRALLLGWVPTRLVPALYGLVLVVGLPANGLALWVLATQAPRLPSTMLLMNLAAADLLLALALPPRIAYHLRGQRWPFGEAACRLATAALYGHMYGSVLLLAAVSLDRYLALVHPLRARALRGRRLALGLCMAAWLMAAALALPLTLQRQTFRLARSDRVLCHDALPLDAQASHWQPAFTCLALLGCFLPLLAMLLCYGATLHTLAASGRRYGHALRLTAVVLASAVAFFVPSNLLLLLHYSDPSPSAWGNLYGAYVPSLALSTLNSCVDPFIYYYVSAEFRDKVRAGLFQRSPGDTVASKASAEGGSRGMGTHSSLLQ
inactive: zotarolimus -0.075 | idasanutlin -0.017 | [1] 0.017 | lapatinib 0.029 | [7] -0.159 | duvelisib 0.081 | tozasertib -0.163 | [6] -0.059 | ispinesib 0.004

DLK1 (UniProt P80370)
Sequence of UniProt P80370 (P80370 whole entry, looked up): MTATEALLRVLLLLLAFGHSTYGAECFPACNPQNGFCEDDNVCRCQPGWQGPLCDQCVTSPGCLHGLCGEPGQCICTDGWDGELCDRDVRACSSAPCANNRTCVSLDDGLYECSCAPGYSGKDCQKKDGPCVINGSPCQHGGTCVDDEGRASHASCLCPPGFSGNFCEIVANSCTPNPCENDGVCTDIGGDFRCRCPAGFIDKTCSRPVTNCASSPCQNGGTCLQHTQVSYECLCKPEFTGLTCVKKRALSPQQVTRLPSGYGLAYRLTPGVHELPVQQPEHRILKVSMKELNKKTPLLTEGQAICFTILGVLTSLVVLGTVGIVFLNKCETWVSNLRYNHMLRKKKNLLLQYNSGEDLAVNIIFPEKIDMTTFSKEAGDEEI
inactive: [5] -0.021 | zotarolimus -0.095 | crizotinib -0.108 | [4] -0.151 | [7] -0.133 | duvelisib -0.173 | [6] -0.058 | doramapimod 0.002

FAM135A (UniProt Q9P2D6)
inactive: filanesib 0.13 | gefitinib 0.052 | [3] 0.087 | [4] 0.038

EIF3J isoform 2 (UniProt O75822)
inactive: [5] -0.099 | filanesib 0.013 | idasanutlin 0.107 | alisertib -0.074 | [1] 0.051 | gefitinib 0.047 | [2] 0.02 | lapatinib -0.116 | [3] 0.035 | crizotinib 0.049 | [4] -0.043 | duvelisib 0.161 | tozasertib -0.136 | [6] -0.038 | doramapimod 0.011

DENND10 (UniProt Q8TCE6)
Sequence of UniProt Q8TCE6 (Q8TCE6 whole entry, looked up): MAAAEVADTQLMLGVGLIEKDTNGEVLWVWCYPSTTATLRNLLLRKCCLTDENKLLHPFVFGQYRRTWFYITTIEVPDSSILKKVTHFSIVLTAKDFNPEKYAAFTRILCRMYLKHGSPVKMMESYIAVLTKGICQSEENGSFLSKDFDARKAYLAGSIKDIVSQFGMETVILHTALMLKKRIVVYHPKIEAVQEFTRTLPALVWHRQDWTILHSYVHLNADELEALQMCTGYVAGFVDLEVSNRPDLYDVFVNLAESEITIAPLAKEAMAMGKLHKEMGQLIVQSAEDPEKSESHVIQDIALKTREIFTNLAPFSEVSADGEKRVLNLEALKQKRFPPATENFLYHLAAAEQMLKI
inactive: filanesib -0.133 | zotarolimus -0.017 | idasanutlin 0.003 | alisertib -0.065 | [1] 0.114 | gefitinib 0.1 | [2] -0.05 | lapatinib -0.021 | [3] 0.046 | [7] -0.015 | duvelisib 0.044 | tozasertib -0.063 | [6] 0.03 | ispinesib -0.021
active: [4] 0.298

DBNL (UniProt Q9UJU6)
inactive: zotarolimus -0.324 | [7] -0.166

CYP24A1 (UniProt Q07973)
Sequence of UniProt Q07973 (Q07973 whole entry, looked up): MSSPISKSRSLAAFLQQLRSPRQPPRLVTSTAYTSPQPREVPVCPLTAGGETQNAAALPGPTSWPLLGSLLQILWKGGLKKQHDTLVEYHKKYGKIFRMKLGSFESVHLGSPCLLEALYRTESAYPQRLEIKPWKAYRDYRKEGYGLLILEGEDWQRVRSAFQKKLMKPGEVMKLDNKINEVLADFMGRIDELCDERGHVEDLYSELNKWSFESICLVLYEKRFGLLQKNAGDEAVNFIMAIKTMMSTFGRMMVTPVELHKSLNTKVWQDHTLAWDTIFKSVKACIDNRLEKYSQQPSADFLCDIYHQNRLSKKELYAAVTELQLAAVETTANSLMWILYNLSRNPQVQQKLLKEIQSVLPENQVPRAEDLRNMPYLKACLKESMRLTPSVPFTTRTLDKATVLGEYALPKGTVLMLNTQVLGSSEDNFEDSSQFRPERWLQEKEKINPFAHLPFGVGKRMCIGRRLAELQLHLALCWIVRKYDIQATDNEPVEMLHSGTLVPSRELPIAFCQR
inactive: [5] 0.1 | idasanutlin 0.039 | alisertib -0.095 | [1] 0.091 | gefitinib -0.044 | [2] -0.306 | lapatinib 0.067 | pictilisib -0.059 | crizotinib -0.043 | duvelisib -0.079 | gandotinib 0.535 | tozasertib -0.05 | [6] -0.13 | doramapimod 0.283 | ispinesib -0.244

ELOVL7 (UniProt A1L3X0)
inactive: zotarolimus 0.012 | idasanutlin -0.118 | [4] 0.088 | [7] 0.037 | duvelisib -0.016 | tozasertib -0.018 | [6] 0.025

EPHX2 (UniProt E5RI53)
inactive: [4] 0.067

EID1 (UniProt Q9Y6B2)
Sequence of UniProt Q9Y6B2 (Q9Y6B2 whole entry, looked up): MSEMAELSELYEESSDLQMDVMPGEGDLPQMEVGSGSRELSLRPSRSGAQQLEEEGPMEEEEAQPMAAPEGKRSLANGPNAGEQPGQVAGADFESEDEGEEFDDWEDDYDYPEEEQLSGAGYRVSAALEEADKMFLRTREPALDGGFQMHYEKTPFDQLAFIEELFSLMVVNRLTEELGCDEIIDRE
inactive: filanesib 0.119 | alisertib 0.024 | [1] 0.015 | gefitinib -0.031 | [2] -0.239 | lapatinib -0.097 | pictilisib 0.3 | [3] -0.14 | [4] -0.424 | gandotinib 0.275 | tozasertib -0.142

EEF1D isoform 3 (UniProt P29692)
Sequence of UniProt P29692 (P29692 whole entry, looked up): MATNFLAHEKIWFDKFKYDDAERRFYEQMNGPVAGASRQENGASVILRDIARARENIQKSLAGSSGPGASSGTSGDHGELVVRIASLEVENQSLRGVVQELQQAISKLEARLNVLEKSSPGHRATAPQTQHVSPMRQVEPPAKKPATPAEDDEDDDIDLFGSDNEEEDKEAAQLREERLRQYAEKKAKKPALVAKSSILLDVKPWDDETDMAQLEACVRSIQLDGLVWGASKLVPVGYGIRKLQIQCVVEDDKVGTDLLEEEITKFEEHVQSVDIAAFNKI
inactive: alisertib -0.067 | [2] -0.105 | tozasertib 0.212

DERPC (UniProt P0CG12)
Sequence of UniProt P0CG12 (P0CG12 whole entry, looked up): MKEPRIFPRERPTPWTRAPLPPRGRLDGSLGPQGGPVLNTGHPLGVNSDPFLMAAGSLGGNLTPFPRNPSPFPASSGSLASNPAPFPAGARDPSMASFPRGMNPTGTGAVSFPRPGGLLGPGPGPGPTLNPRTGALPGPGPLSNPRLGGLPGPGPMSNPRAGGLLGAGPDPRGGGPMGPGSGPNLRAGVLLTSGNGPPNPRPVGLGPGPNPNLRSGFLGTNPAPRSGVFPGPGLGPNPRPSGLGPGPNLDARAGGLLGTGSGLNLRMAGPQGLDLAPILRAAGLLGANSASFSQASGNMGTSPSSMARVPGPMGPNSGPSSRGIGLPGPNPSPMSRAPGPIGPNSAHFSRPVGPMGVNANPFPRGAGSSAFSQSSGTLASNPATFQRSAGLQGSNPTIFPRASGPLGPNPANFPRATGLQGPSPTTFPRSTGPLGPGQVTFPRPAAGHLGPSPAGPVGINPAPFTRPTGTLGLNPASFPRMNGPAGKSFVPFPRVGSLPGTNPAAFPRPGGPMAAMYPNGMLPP
inactive: [5] -0.016 | alisertib 0.021 | gefitinib 0.099 | [2] 0.086 | pictilisib -0.107 | crizotinib 0.029 | duvelisib 0.191 | gandotinib 0.006 | [6] -0.113 | doramapimod -0.099 | ispinesib 0.07

DCAF4 (UniProt Q8WV16)
Sequence of UniProt Q8WV16 (Q8WV16 whole entry, looked up): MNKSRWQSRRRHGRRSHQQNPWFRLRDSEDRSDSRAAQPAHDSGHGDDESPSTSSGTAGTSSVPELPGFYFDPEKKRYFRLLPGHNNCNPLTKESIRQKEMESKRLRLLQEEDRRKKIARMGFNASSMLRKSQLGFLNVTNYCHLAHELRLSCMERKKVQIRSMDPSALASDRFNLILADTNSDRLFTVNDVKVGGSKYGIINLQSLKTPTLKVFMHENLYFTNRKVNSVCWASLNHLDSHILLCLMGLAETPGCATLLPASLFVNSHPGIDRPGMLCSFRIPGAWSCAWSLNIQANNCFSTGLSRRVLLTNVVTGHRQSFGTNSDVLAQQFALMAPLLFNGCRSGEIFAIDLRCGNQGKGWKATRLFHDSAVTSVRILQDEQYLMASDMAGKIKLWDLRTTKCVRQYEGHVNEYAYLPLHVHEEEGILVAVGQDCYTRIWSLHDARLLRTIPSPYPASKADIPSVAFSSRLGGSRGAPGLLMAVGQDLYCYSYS
inactive: filanesib 0.018 | alisertib -0.076 | gefitinib -0.012 | [2] 0.005 | pictilisib 0.074 | [3] -0.06 | [4] 0.032 | duvelisib -0.302 | gandotinib 0.07 | [6] -0.056 | ispinesib -0.165

ENTR1 (UniProt Q96C92)
inactive: [1] -0.065 | lapatinib 0.075 | duvelisib 0.003 | [6] 0.048

DOP1A (UniProt Q5JWR5)
inactive: alisertib -0.013 | [2] 0.02 | [4] 0.007

DCAF12 (UniProt Q5T6F0)
inactive: filanesib -0.037 | alisertib 0.073 | [2] 0.036 | pictilisib 0.16 | [3] -0.101
active: gandotinib -0.735

ENTPD7 (UniProt Q9NQZ7)
inactive: [5] -0.031 | filanesib -0.268 | alisertib -0.054 | [1] 0.06 | gefitinib -0.026 | [2] 0.03 | lapatinib 0.099 | [3] 0.256 | crizotinib 0.084 | [4] -0.037 | duvelisib -0.178 | tozasertib 0.185 | [6] 0.014 | doramapimod 0.025
